Experimental data from PubChem BioAssay (NCI).
The panel holds about 83,000 compounds, 20% with a hit somewhere; the sample as a whole holds those more often.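 Treatment: one concentration, 48 hours, 96-well format. Scoring: percent growth, with anything below 10 considered active.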 Values without a mark were called inactive. Active and inactive are the calls of the source.

Key:
Experiment in all cases: NCI-60 one-dose screen, 48 h (100 = growth as untreated, 0 = no growth, -100 = all killed)
Conditions in all cases: 10 µM unless noted
[1] = tested on: SK-MEL-2 melanoma
[2] = tested on: EKVX NSCLC
[3] = tested on: SN12C renal
[4] = tested on: UO-31 renal
[5] = tested on: TK-10 renal
[6] = tested on: ACHN renal
[7] = tested on: CAKI-1 renal
[8] = tested on: A498 renal
[9] = tested on: CCRF-CEM leukemia
[10] = tested on: MOLT-4 leukemia
[11] = tested on: SR leukemia
[12] = tested on: RPMI-8226 leukemia
[13] = tested on: OVCAR-8 ovarian
[14] = tested on: OVCAR-5 ovarian
[15] = tested on: OVCAR-4 ovarian
[16] = tested on: SK-OV-3 ovarian
[17] = tested on: IGROV1 ovarian
[18] = tested on: OVCAR-3 ovarian
[19] = tested on: HS 578T breast
[20] = tested on: NCI/ADR-RES ovarian

SMILES	growth [1]	growth [2]	growth [3]	growth [4]	growth [5]	growth [6]	growth [7]	growth [8]	growth [9]	growth [10]	growth [11]	growth [12]	growth [13]	growth [14]	growth [15]	growth [16]	growth [17]	growth [18]	growth [19]	growth [20]
COc1cccc(NC(=O)c2sc3nc(C)c(C(=O)c4ccccc4)cc3c2N)c1	93.7%	69.1%	94.4%	93%	102%	96.6%	63.2%	-2.09% (active)	99%	115%	45.4%	94.5%	98.8%	97.5%	87.9%	41%	91.7%	92.9%	72.9%	98.1%
C#CC(F)(F)[C@]1(O)CCC2C3CCC4=CC(=O)CCC4=C3[C@@H](c3ccc(N(C)C)cc3)C[C@@]21C (stereo not given in full)	91.8%	90.4%	104%	76.3%	89.7%	99.4%	86.4%	87.9%	56.7%	75.4%	63.8%	74.6%	86.7%	119%	88.4%	87.8%	99%	95.1%	89.1%	94.6%
CCN1CCN(C(=O)[C@]23CC[C@@H](C)[C@H](C)[C@@H]2C2=CC[C@@H]4[C@@]5(C)C/C(=C/c6ccncc6)C(=O)C(C)(C)[C@@H]5CC[C@@]4(C)[C@]2(C)CC3)CC1	33.5%	43.7%	28.1%	9.04% (active)	38.7%	15.2%	43.6%	-10.5% (active)	5.24% (active)	0.087% (active)	-12.8% (active)	-29.5% (active)	37.4%	34.2%	29.8%	70.2%	29.8%	11.2%	7.21% (active)	27.4%
C=C(C)[C@@H]1CC[C@]2(C#N)CC[C@]3(C)[C@H](CC[C@@H]4[C@@]5(C)CCCNC(C)(C)[C@@H]5CC[C@]43C)[C@@H]12	110%	68.9%	60.3%	71.8%	118%	94.6%	62.2%	82.4%	50.6%	40%	-26% (active)	-18.6% (active)	82.7%	88.6%	72.4%	118%	46.4%	70.1%	91.8%	88.3%
C#Cc1cccc(Nc2ncnc3ccc(-c4cnc(Cl)c(NS(C)(=O)=O)c4)cc23)c1	-73.6% (active)	-46.3% (active)	3.41% (active)	-80.8% (active)	-72.8% (active)	13.4%	-31.9% (active)	-76.8% (active)	7.99% (active)	-11.7% (active)	-9.92% (active)	-31.8% (active)	3.78% (active)	-15.5% (active)	9.21% (active)	-25% (active)	-55.8% (active)	-72.5% (active)	-21.4% (active)	7.96% (active)
COc1ccc(C(c2cc(OC)c(OC)c(OC)c2)n2cncn2)cc1O (stereo not given)	55.9%	39.8%	39.3%	58%	61.3%	52.4%	40.4%	9.66% (active)	9.34% (active)	16.7%	7.03% (active)	20.7%	13.4%	73%	72.1%	20.3%	49.2%	1.74% (active)	31.3%	1.8% (active)
CCOC(=O)C1=CCC(n2cc(F)c(=O)[nH]c2=O)O1 (stereo not given)	103%	118%	104%	87.8%	110%	103%	102%	99.9%	97.4%	92.9%	99.8%	105%	97%	119%	130%	121%	126%	92.5%	116%	106%
Nc1ncc(-c2ccc3ncnc(N4CCc5cc(F)c(Cl)cc54)c3c2)cn1	66.7%	15.7%	26%	14.4%	21.8%	20.5%	15.7%	-29.5% (active)	22%	17.3%	36.5%	20.8%	45.4%	27%	54.6%	29.4%	9.49% (active)	37.9%	13.2%	50.4%
COc1cc(CNC(=O)CCCC/C=C/C(C)C)ccc1OCc1cn(-c2ccc(C(F)(F)F)cc2)nn1	95.1%	88.3%	20.5%	70.5%	92.8%	90.2%	80.4%	85.8%	68.8%	80.3%	70.4%	53.4%	41.1%	96.6%	98.6%	91.3%	58.7%	107%	80.4%	48.2%
O=c1ccc2nc(-c3ccccc3)nn(-c3ccccn3)c-2c1	96.8%	109%	93.1%	20.5%	-83.4% (active)	-91.9% (active)	77.4%	88.2%	1.08% (active)	-10.6% (active)	1.2% (active)	35.8%	80%	117%	83.5%	83.9%	89%	-14.9% (active)	101%	101%
CN(C)CCOc1ccc(/C(=C(/CCCCCCCCCC[P+](c2ccccc2)(c2ccccc2)c2ccccc2)c2ccccc2)c2ccccc2)cc1	-75.9% (active)	-86.1% (active)	-86.2% (active)	-90.3% (active)	-82.7% (active)	-95.8% (active)	-93.2% (active)	-92.9% (active)	-56% (active)	-60% (active)	-53.4% (active)	-48.3% (active)	-53.5% (active)	-97.2% (active)	-81.6% (active)	-81% (active)	-76.5% (active)	-93.9% (active)	-36.4% (active)	-69% (active)
CN(C)CCOc1nc2c3cc([N+](=O)[O-])ccc3nn2c2ccccc12	91.6%	67.3%	14%	23.4%	60.8%	-51.3% (active)	23.6%	31.6%	11.7%	2.34% (active)	7.43% (active)	41.8%	31.5%	58.6%	62.4%	34.9%	29.8%	63.7%	69.8%	37%
COc1ccc(NC(=O)c2sc3nc(C)c(C(=O)c4ccccc4)cc3c2N)cc1	88.8%	94.7%	99.5%	90%	86.6%	95.1%	92.9%	-9.31% (active)	95%	88.5%	81.2%	101%	101%	82.8%	91.1%	92.6%	101%	103%	83.5%	108%
CN(C)C(=S)NN=C(c1ccccn1)c1ccccn1	13.4%	-15.7% (active)	28.5%	20.7%	6.04% (active)	16.8%	30%	-11% (active)	-34.3% (active)	-2.95% (active)	-33.6% (active)	17.8%	33.1%	59.1%	21.5%	51%	16%	51.9%	44.9%	19.9%
Cc1ccc2c(n1)C[C@H](C(C)(C)O)CC[C@H]2C	99.9%	92.4%	98.4%	90.6%	97.5%	102%	92.8%	98.1%	106%	103%	107%	110%	101%	94.7%	99.6%	99.1%	104%	113%	111%	104%
